PubChem BioAssay (Tox21)
Unmarked numbers belong to inactive results. Inconclusive results are not listed. A call without a number means that no potency is given here. Calls of active or inactive are those of the source. Unless noted, the call rests on the fitted dose curve; in most records, active means well fitted curve in the direction sought with a large enough effect in the repeat runs; inconclusive means weak or mixed curves; inactive means no such curve, though single readings can be large; an effect the other way counts as inactive or inconclusive.

Assays:
[1] = target: Progesterone receptor (Homo sapiens) (UniProt P06401); test: qHTS assay to identify small molecule agonists of the progesterone receptor (PR) signaling pathway (AID 1346784; calls by dose curve; further: nearly all actives have a fitted effect of over 30% in size)
Progesterone receptor (Homo sapiens), sequence (P06401 whole entry, looked up): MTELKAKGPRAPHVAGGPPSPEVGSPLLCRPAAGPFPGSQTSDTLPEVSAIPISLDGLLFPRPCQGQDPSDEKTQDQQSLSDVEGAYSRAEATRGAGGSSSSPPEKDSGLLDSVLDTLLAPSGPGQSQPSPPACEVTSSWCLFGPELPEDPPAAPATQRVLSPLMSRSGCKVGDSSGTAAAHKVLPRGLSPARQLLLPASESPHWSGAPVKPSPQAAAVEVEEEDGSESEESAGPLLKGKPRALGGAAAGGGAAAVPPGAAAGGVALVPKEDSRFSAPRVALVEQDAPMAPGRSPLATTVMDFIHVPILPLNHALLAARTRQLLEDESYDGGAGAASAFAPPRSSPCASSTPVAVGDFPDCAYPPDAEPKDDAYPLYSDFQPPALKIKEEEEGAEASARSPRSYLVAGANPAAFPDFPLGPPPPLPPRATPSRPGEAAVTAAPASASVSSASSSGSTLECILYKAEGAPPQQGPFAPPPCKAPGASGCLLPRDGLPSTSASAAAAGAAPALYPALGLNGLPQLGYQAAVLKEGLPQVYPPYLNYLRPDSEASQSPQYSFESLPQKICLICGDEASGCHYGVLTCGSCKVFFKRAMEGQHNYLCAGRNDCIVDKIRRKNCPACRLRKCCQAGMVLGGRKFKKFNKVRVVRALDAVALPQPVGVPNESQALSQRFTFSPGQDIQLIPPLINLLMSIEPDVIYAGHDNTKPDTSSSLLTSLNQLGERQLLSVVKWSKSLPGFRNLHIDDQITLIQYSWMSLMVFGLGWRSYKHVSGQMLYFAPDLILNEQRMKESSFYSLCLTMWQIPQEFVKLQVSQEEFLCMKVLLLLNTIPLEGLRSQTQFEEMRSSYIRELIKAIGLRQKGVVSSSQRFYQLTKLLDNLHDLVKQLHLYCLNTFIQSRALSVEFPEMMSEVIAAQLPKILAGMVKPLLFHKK
Outline: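 PR-UAS-bla HEK 293T cells (beta-lactamase reporter under UAS) in 2% charcoal-stripped FBS, dosed with 23 nL compound after 6 hr, incubated 16hr at 37C. LiveBLAzer B/G FRET substrate added, fluorescence read after 2 hours.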

[2] = target: Progesterone receptor (Homo sapiens) (UniProt P06401); test: qHTS assay to identify small molecule antagonists of the progesterone receptor (PR) signaling pathway (AID 1346795; active means well fitted inhibition curve with a large enough effect in the signal ratio in the repeat runs, not every such curve was filed as active; the % refers to the signal ratio)
Outline: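 PR-UAS-bla HEK293T cells with beta-lactamase reporter under UAS control, in 2% charcoal-stripped FBS, treated with compounds plus 1 nM promegestone (R5020, final) for 16 hr at 37C. Read-out: FRET beta-lactamase substrate fluorescence after 2 hr at room temperature.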

[3] = qHTS assay to identify small molecule agonists of the progesterone receptor (PR) signaling pathway - cell viability counter screen (AID 1346799; calls by dose curve; further: nearly all actives have a fitted effect of over 45% in size)
Outline: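 Counter screen in the PR-UAS-bla HEK293T wells (2% charcoal-stripped FBS, 16 h compound exposure at 37 C) after the bla read. CellTiter-Glo added, 30 min at room temperature, luminescence read as cell viability.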

[4] = qHTS assay to identify small molecule antagonists of the TGF-beta/Smad signaling pathway - cell viability counter screen (AID 1346824); further: nearly all actives have a fitted effect of over 50% in size
Outline: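 SBE-bla HEK 293T cells were plated overnight at 37 C, then given compounds in DMSO plus TGF-beta1 (added as 0.25 ng/mL solution) for 5 hr. After the bla read, CellTiter-Glo was added to the same wells and luminescence read after 30 min at room temperature.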

[5] = qHTS assay to identify small molecule agonists of the TGF-beta/Smad signaling pathway - cell viability counter screen (AID 1346829); further: nearly all actives have a fitted effect of over 45% in size; further: potency means the concentration at half of the fitted maximal effect
Outline: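 Compound-treated SBE-bla HEK 293T cells (5 hr, 37 C) were assessed for viability with CellTiter-Glo in parallel with the reporter read.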

[6] = target: Thyrotropin-releasing hormone receptor (Homo sapiens) (UniProt P34981); test: qHTS assay to identify small molecule antagonists of the thyrotropin-releasing hormone receptor (TRHR) signaling pathway (AID 1346877; active means well fitted inhibition curve with a large enough effect in the repeat runs, not every such curve was filed as active; further: series mostly up to about 51 µM)
Thyrotropin-releasing hormone receptor (Homo sapiens), sequence (P34981 whole entry, looked up): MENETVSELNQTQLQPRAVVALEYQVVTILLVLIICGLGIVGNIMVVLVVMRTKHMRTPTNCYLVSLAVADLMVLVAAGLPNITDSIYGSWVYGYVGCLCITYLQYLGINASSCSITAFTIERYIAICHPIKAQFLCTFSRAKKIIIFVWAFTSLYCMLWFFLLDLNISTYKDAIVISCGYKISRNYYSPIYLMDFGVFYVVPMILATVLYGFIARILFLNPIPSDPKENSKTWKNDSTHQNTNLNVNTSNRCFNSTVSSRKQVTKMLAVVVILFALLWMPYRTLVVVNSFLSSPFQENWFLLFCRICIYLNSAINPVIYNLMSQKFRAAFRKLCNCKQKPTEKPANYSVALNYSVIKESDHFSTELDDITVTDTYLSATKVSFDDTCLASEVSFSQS
Outline: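 Intracellular calcium fluorescence, read kinetically every second over 3 min, reports TRH-evoked signalling in HEK293 cells carrying TRHR. Test compounds were added 5 min ahead of a 1 nM TRH challenge.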

[7] = target: Thyrotropin-releasing hormone receptor (Homo sapiens) (UniProt P34981); test: qHTS assay to identify small molecule agonists of the thyrotropin-releasing hormone receptor (TRHR) signaling pathway (AID 1346891; calls by dose curve; further: series mostly up to about 58 µM)
Outline: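 HEK293 cells expressing TRHR plated 18 h at 37 C/5% CO2, calcium dye-loaded 2 h at 37 C, then compound added (agonist mode); kinetic calcium fluorescence read 3 min at 1 s intervals; 15 concentrations in triplicate.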

[8] = qHTS assay to identify small molecule agonists of the TGF-beta/Smad signaling pathway (AID 1346859; active means well fitted activation curve with a large enough effect in the signal ratio in the repeat runs, not every such curve was filed as active; the % refers to the signal ratio; further: series mostly up to about 77 µM)
Outline: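 SBE-bla HEK293T cells plated overnight, then compound exposure for 5 h at 37 C. Beta-lactamase reporter read with LiveBLAzer B/G FRET substrate after 2 h at room temperature, fluorescence at 405 nm excitation, 460/530 nm emission.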

[9] = Human pregnane X receptor (PXR) small molecule agonists, qHTS cell viability counter screen (AID 1346977); further: nearly all actives have a fitted effect of over 50% in size; further: potency means the concentration at half of the fitted maximal effect
Outline: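 PXR-Luc HepG2 cells (2,000/well, 5% charcoal-stripped FBS) preincubated 5 hr, then exposed to compounds 24 hr at 37 C. Viability read in the same wells by CellTiter-Fluor fluorescence, reagent added at 23 hr, 1 hr incubation.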

[10] = qHTS assay to identify small molecule antagonists of the progesterone receptor (PR) signaling pathway - cell viability counter screen (AID 1346798); further: nearly all actives have a fitted effect of over 50% in size; further: potency means the concentration at half of the fitted maximal effect
Outline: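 PR-UAS-bla HEK293T cells, 3,000/well in 2% charcoal-stripped FBS medium, dosed with compounds plus R5020 agonist and incubated 16 h at 37C. Viability then measured in the same wells by CellTiter-Glo luminescence after 30 min at RT.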

Row | SMILES | Potency [1] | Potency [2] | Potency [3] | outcome [4] | Potency [5] | outcome [6] | outcome [7] | Potency [8] | Potency [9] | Potency [10]
1 | O=C(O)c1cc(Cl)cc(Cl)c1O | inactive | inactive | inactive | inactive | inactive | inactive | inactive | – | – | –
2 | COc1cc(NC(C)CCCN)c2ncccc2c1 (stereo not drawn) | inactive | inactive | inactive | inactive | inactive | inactive | inactive | inactive | 29.8 µM (active) | –
3 | Nc1c(Cl)cc(Cl)cc1[N+](=O)[O-] | inactive | inactive | inactive | inactive | inactive | inactive | inactive | inactive | inactive | –
4 | CC(C)c1ccc(C(=O)N=C(N)N)cc1S(C)(=O)=O | inactive | inactive | – | inactive | inactive | – | – | inactive | inactive | inactive
5 | CCCCCCCCCCCCCCCC(=O)OCC | inactive | inactive | inactive | inactive | inactive | inactive | inactive | – | inactive | –
6 | CCC(C)(C)C(=O)O | inactive | inactive | inactive | inactive | inactive | inactive | inactive | inactive | inactive | –
7 | COc1ccc(CCN(C)CCCN2CCc3cc(OC)c(OC)cc3CC2=O)cc1OC | inactive | inactive | inactive | inactive | inactive | inactive | inactive | inactive | inactive | –
8 | C1=CCC2CC=CC2C1 (stereo not drawn) | inactive | inactive | inactive | inactive | inactive | inactive | inactive | inactive | inactive | –
9 | CC(=O)NNC(C)=O | inactive | inactive | inactive | inactive | inactive | inactive | inactive | inactive | inactive | –
10 | CCCCCCC(CO)CCCC (stereo not drawn) | inactive | inactive | – | inactive | – | inactive | inactive | inactive | inactive | inactive
11 | CC(C)c1ccc(C#N)cc1 | inactive | inactive | – | inactive | inactive | inactive | inactive | – | inactive | inactive
12 | C=CC(=O)NC(C)C | inactive | inactive | inactive | inactive | inactive | – | – | inactive | inactive | –
13 | CN1C(CSCC(F)(F)F)Nc2cc(Cl)c(S(N)(=O)=O)cc2S1(=O)=O (stereo not drawn) | inactive | inactive | inactive | inactive | inactive | – | – | – | inactive | –
14 | c1ccc(CNc2ncnc3c2ncn3C2CCCCO2)cc1 (stereo not drawn) | inactive | inactive | – | inactive | inactive | – | – | inactive | inactive | inactive
15 | NC(=O)c1ccccc1[N+](=O)[O-] | inactive | inactive | inactive | inactive | inactive | inactive | inactive | – | inactive | –
16 | C=CC(=O)O | inactive | inactive | – | inactive | – | – | – | – | inactive | inactive
17 | CC(=O)N[C@@H](Cc1ccc(O)cc1)C(=O)O | inactive | inactive | inactive | inactive | inactive | – | – | – | inactive | –
18 | CCCC(=O)OC(=O)CCC | inactive | inactive | – | inactive | inactive | – | – | inactive | inactive | inactive
19 | CSSc1ccoc1C | inactive | inactive | inactive | inactive | inactive | inactive | inactive | – | inactive | –
20 | CCCCOCCOC(=O)c1cccnc1 | inactive | inactive | – | inactive | inactive | inactive | inactive | inactive | inactive | inactive
21 | Cc1cccc(C)c1NC(=O)c1cc(S(N)(=O)=O)c(Cl)cc1O | inactive | inactive | inactive | inactive | inactive | inactive | inactive | inactive | inactive | –
22 | Oc1cccc2[nH]ccc12 | inactive | inactive | inactive | inactive | inactive | inactive | inactive | – | inactive | –
23 | Cc1ccc(S(=O)(=O)NC(=O)NC2CCCCC2)cc1 | inactive | inactive | inactive | inactive | inactive | inactive | inactive | inactive | inactive | –
24 | Nc1ccc(N=Nc2ccc(N)cc2)cc1 | inactive | inactive | – | inactive | inactive | inactive | inactive | – | 21.7 µM (active) | inactive
25 | CCCc1nc2c(C)cc(-c3nc4ccccc4n3C)cc2n1Cc1ccc(-c2ccccc2C(=O)O)cc1 | inactive | inactive | inactive | inactive | inactive | inactive | inactive | – | inactive | –
26 | O=P(O)(O)Oc1ccccc1 | inactive | inactive | inactive | inactive | inactive | inactive | inactive | inactive | inactive | –

Row | SMILES | Potency [1] | Potency [2] | Potency [3] | outcome [4] | Potency [5] | outcome [6] | outcome [7] | Potency [8] | Potency [9] | Potency [10]
27 | COc1cc(C(C)=O)ccc1OCCCN1CCC(c2noc3cc(F)ccc23)CC1 | inactive | inactive | inactive | inactive | inactive | inactive | inactive | inactive | inactive | –
28 | CC(=O)c1ccc[nH]1 | inactive | inactive | – | inactive | – | inactive | inactive | inactive | inactive | inactive
29 | O=C1CC[C@@H](C(=O)O)N1 | inactive | inactive | – | inactive | inactive | inactive | inactive | – | inactive | inactive
30 | CCN(CC)CCNC(=O)c1cc(Cl)c(N)cc1OC | inactive | inactive | inactive | inactive | inactive | inactive | inactive | inactive | inactive | –
31 | Cc1oc(=O)oc1COC(=O)[C@@H]1N2C(=O)[C@@H](NC(=O)[C@H](N)c3ccccc3)[C@H]2SC1(C)C | inactive | inactive | inactive | inactive | inactive | inactive | inactive | inactive | inactive | –
32 | CC[C@H]1OC(=O)[C@H](C)[C@@H](O[C@H]2C[C@@](C)(OC)[C@@H](O)[C@H](C)O2)[C@H](C)[C@@H](O[C@@H]2O[C@H](C)C[C@H](N(C)C)[C@H]2O)[C@](C)(O)C[C@@H](C)CN(C)[C@H](C)[C@@H](O)[C@]1(C)O | inactive | inactive | – | inactive | inactive | inactive | inactive | – | 18.1 µM (active) | inactive
33 | COC(CC(C)CCCC(C)(C)O)OC (stereo not drawn) | inactive | inactive | inactive | inactive | inactive | inactive | inactive | inactive | inactive | –
34 | CC12CC3CC(C)(C1)CC(N)(C3)C2 | inactive | inactive | inactive | inactive | inactive | – | – | inactive | – | –
35 | O=C1c2ccccc2C(=O)c2c(O)ccc(O)c21 | inactive | inactive | – | – | inactive | inactive | inactive | – | – | –
36 | CC(C)(O)CCc1ccccc1 | inactive | inactive | inactive | inactive | – | – | – | inactive | inactive | –
37 | Cc1ccc(Cl)cc1N | inactive | – | inactive | inactive | – | – | – | inactive | inactive | inactive
38 | [Cl][Nd]([Cl])[Cl] | inactive | – | inactive | inactive | inactive | inactive | inactive | inactive | inactive | inactive
39 | CC1CCC(C(C)CS)CC1S (stereo not drawn) | inactive | inactive | – | – | 54.9 µM (active) | inactive | inactive | – | inactive | –
40 | CC(C)(C)C1(CCc2ccc(Cl)cc2)CO1 (stereo not drawn) | inactive | – | inactive | inactive | inactive | inactive | inactive | inactive | inactive | inactive
41 | CCN(Cc1cccc(S(=O)(=O)O)c1)c1ccc(C(=C2C=CC(=[N+](CC)Cc3cccc(S(=O)(=O)O)c3)C=C2)c2ccc(O)cc2S(=O)(=O)[O-])cc1 | inactive | inactive | – | – | – | – | – | inactive | 18.6 µM (active) | –
42 | CCC1CCC(CCC(=O)O)C1 (stereo not drawn) | inactive | – | – | inactive | inactive | inactive | inactive | – | inactive | inactive
43 | Cc1c(C2(c3cc(Br)c(O)c(Br)c3C)OS(=O)(=O)c3ccccc32)cc(Br)c(O)c1Br | inactive | – | – | – | inactive | inactive | inactive | – | 14.9 µM (active) | 18.8 µM (active)
44 | Cc1cc([N+](=O)[O-])ccc1N | inactive | – | inactive | inactive | inactive | – | – | inactive | – | –
45 | CCN(Cc1cccc(S(=O)(=O)O)c1)c1ccc(C(=C2C=CC(=[N+](CC)Cc3cccc(S(=O)(=O)O)c3)C=C2)c2ccccc2S(=O)(=O)[O-])cc1 | inactive | inactive | – | – | – | inactive | inactive | inactive | 17.3 µM (active) | –
46 | O=C1OC(=O)c2c(Br)c(Br)c(Br)c(Br)c21 | inactive | – | inactive | inactive | inactive | inactive | inactive | inactive | inactive | inactive
47 | CC(C)COC(=O)c1ccc(O)cc1 | inactive | – | – | inactive | inactive | inactive | inactive | inactive | inactive | inactive
48 | CCOC(=O)N1CCC(Nc2ccc(Cl)cc2N)CC1 | inactive | – | – | inactive | – | inactive | inactive | inactive | inactive | inactive
49 | COc1cc(OC)c2ccc(=O)oc2c1 | inactive | – | inactive | inactive | inactive | – | – | inactive | inactive | inactive
50 | CC(C)Cc1ccc(CC(=O)O)cc1 | inactive | – | – | inactive | inactive | inactive | inactive | inactive | inactive | 29.8 µM (active)
51 | CC(=O)OCC1=C(C(=O)O)N2C(=O)[C@@H](NC(=O)CSc3ccncc3)[C@H]2SC1 | inactive | – | inactive | inactive | – | inactive | inactive | inactive | inactive | inactive
